# Where “and” joins values, the source holds several entries; their conditions need not be identical. Equal values may be shown once.
# System: Bacteroides thetaiotaomicron
# Assay: growth AUC relative to DMSO control (median of replicates) (fraction); higher = more growth (less inhibition), active = hit call of the paper
# Settings: 20 µM; 24 h;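 active = AUC reduced over 20% with Padj below 0.05 in at least 2 of 3 replicates; inactive = otherwise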
# Procedure, shortened: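 Gut bacteria were grown singly in mGAM at 37 °C without oxygen, from OD600 0.05, alongside 20 µM compound in 1% DMSO, and OD600 was read each hour for 24 h. Area under the growth curve was normalised to the median of solvent-only wells per plate, or to row and column medians on the industrial chemical plate. The minimum OD was set to 0 beforehand, and the reported value is the median of three biological replicates grown on separate days.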
row,SMILES,growth AUC
1,Cc1cccc(C)c1N,1.04 (inactive)
2,C=CCOC(=O)C(C)(C)OC(=O)c1cc(-n2c(=O)cc(C(F)(F)F)n(C)c2=O)ccc1Cl,0.974 (inactive)
3,CCOP(=O)(NC(C)C)Oc1ccc(S(C)(=O)=O)c(C)c1 (centres undefined),1.02 (inactive)
4,Cc1cc(OC(=O)N(C)C)nn1C(=O)N(C)C,1.02 (inactive)
5,CCCCCCCCSC(=O)Oc1cc(Cl)nnc1-c1ccccc1,1.02 (inactive)
6,CC1(C(=O)Nc2ccc(O)c(Cl)c2Cl)CCCCC1,0.94 (inactive)
7,CC(Oc1ccc(Oc2ccc(Cl)cc2Cl)cc1)C(=O)O (racemic),0.989 (inactive)
8,C[Si](Cn1cncn1)(c1ccc(F)cc1)c1ccc(F)cc1,0.895 (inactive)
9,CN(C)C1CSSSC1.O=C(O)C(=O)O,1.07 (inactive)
10,COP(=S)(OC)SCn1nnc2ccccc2c1=O,0.969 (inactive)
11,CCSC(=O)N1CCCCCC1,0.995 (inactive)
12,O=C(O)c1c(Cl)ccc2cc(Cl)cnc12,1.02 (inactive)
13,CCCSP(=S)(OCC)Oc1ccc(SC)cc1 (centres undefined),0.979 (inactive)
14,Cc1cc(C(F)(C(F)(F)F)C(F)(F)F)ccc1NC(=O)c1cccc(I)c1C(=O)NC(C)(C)CS(C)(=O)=O,1.02 (inactive)
15,Cc1cc(Cl)ccc1O,1.03 (inactive)
16,COc1cc(OC)nc(NC(=O)NS(=O)(=O)c2ncccc2C(=O)N(C)C)n1,1.01 (inactive)
17,Cc1cccc2sc3nncn3c12,0.993 (inactive)
18,CCC(C)c1cc([N+](=O)[O-])cc([N+](=O)[O-])c1O (centres undefined),0.876 (inactive)
19,CCOP(=S)(OCC)SCSC(C)(C)C,0.998 (inactive)
20,CCNc1nc(Cl)nc(NC(C)(C)C#N)n1,0.998 (inactive)

row,SMILES,growth AUC
1,Cc1ccccc1C(=O)Nc1cccc(OC(C)C)c1,0.928 (inactive)
2,N#CN=C1SCCN1Cc1ccc(Cl)nc1,0.999 (inactive)
3,COP(=O)(OC)Oc1ccc(S(C)=O)c(C)c1 (centres undefined),0.972 (inactive)
4,COCC(=O)N(c1c(C)cccc1C)[C@H](C)C(=O)OC,1 (inactive)
5,CC(=NC#N)N(C)Cc1ccc(Cl)nc1,0.987 (inactive) and 0.95 (inactive)
6,CC1(C)C(C(=O)OC(C#N)c2cccc(Oc3ccccc3)c2)C1(C)C (centres undefined),0.986 (inactive)
7,CNC(=O)Oc1cc(C)c(N(C)C)c(C)c1,0.995 (inactive)
8,CN(C)C(=S)SSC(=S)N(C)C,0.75 (active)
9,CCOP(=S)(OCC)SCn1nnc2ccccc2c1=O,0.908 (inactive)
10,[CH3][Hg][Cl],0.679 (active)
11,CCCCc1c(C)nc(NCC)nc1OS(=O)(=O)N(C)C,0.944 (inactive)
12,CC1(C)[C@H](/C=C(\Cl)C(F)(F)F)[C@@H]1C(=O)O[C@@H](C#N)c1cccc(Oc2ccccc2)c1,0.997 (inactive)
13,CCCN(CCOc1c(Cl)cc(Cl)cc1Cl)C(=O)n1ccnc1,0.869 (inactive)
14,CCOP(=S)(OCC)Oc1cc(Cl)c(Br)cc1Cl,0.979 (inactive)
15,C/C(=N\NC(=O)Nc1cc(F)cc(F)c1)c1ncccc1C(=O)[O-].[Na+],1.01 (inactive)
16,C1=Cc2cccc3cccc1c23,1.01 (inactive)
17,CCc1ccc(C(=O)NN(C(=O)c2cc(C)cc(C)c2)C(C)(C)C)cc1,0.976 (inactive)
18,C#CCOc1ccc(CCNC(=O)C(OCC#C)c2ccc(Cl)cc2)cc1OC (centres undefined),0.951 (inactive)
19,COC(=O)c1ccccc1S(=O)(=O)NC(=O)Nc1nc(C)nc(OC)n1,0.995 (inactive)

# Reference: the supplement of paper PMC12669032
